From PubChem BioAssay (NCATS)
Records with an inconclusive call do not appear. Active and inactive are the calls of the source. Calls come from the whole dose curve; as a rule, active = well fitted inhibition curve with a large enough effect; inconclusive = small, poorly fitted or top-dose-only effect; inactive = flat fitted curve, though single readings scatter.

How the values were obtained:
CRL-7250 = normal cell line; test: Cytotoxic Profiling of Annotated Libraries Using Quantitative High-Throughput Screening (AID 1296008); conditions: Five cell lines viability, CellTiter-Glo ATP luminescence, 48-72 h; max response: hits give low values; for max response: % is set by controls: 0 for no effect and ±100 for the full control effect
In short: (§1)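 Compounds were pin-transferred onto cells and incubated 48 or 72 hr at 37 degree Celsius, 95% humidity. CellTiter-Glo was added, plates sat 10 min at room temperature, then ATP-coupled luminescence was imaged as the viability read-out.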

HaCat [1] = test: as above; conditions: Five cell lines viability, CellTiter-Glo ATP luminescence, 48-72 h; max response: hits give low values
In short: as §1

KB-3-1 = test: as above; conditions: Five cell lines viability, CellTiter-Glo ATP luminescence, 48-72 h; max response: hits give low values
In short: as §1

NIH3T3 = test: as above; conditions: Five cell lines viability, CellTiter-Glo ATP luminescence, 48-72 h; max response: hits give low values
In short: as §1

HACAT [2] = test: qHTS assay to identify novel small-molecules to repurpose for Merkel cell carcinoma treatment (AID 1296009); conditions: MCC and control cell lines, CellTiter-Glo viability, 72 h; at 44.8 µM (top of the series) unless noted
In short: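 Luminescence from CellTiter-Glo, read 10 min after addition at room temperature, reported viability following a 72 hr, 37 degree celsius treatment with NPC or MIPE compounds in titration; values normalized to plate controls.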

Measured: max response
Note: nearly all actives have a fitted effect of over 60% in size.

Cc1[nH]c2ccccc2c1CCNC(=O)c1cccs1
inactive: CRL-7250 -14.1% | HaCat [1] | KB-3-1 | NIH3T3 0.258% | HACAT [2]

Cc1cc2c(N3CCCC3)nc(N3CCCC3)nc2n1C
inactive: CRL-7250 1.58% | HaCat [1] | KB-3-1 -0.182% | NIH3T3 -2.11% | HACAT [2]

CN1CC2CN(c3ccc4oc5ccccc5c(=O)c4c3)CC2C1 (stereo not given)
inactive: CRL-7250 -0.983% | HaCat [1] | KB-3-1 -11.6% | NIH3T3 -10.4% | HACAT [2] inactive [at 17.4 µM]

C=C1CCC2C(C)(C)CCCC2(C)C1CC/C(C)=C\CO (stereo not given)
inactive: CRL-7250 3.55% | HaCat [1] | KB-3-1 1.75% | NIH3T3 | HACAT [2]

CCC(C)C1NC(=O)C(Cc2ccccc2)NC(=O)C(CCCCCC(=O)C(O)CO)NC(=O)C2CCCCN2C1=O (stereo not given)
inactive: CRL-7250 -4.29% | HaCat [1] | KB-3-1 | NIH3T3 | HACAT [2] inactive [at 17.4 µM]

O=C(c1ccc(OC(F)F)c(C#Cc2ccccn2)c1)N1Cc2cccnc2C1
inactive: CRL-7250 4.31% | HaCat [1] | KB-3-1 -1.9% | NIH3T3 3.1% | HACAT [2]

CC(NCCCc1cccc(C(F)(F)F)c1)c1cccc2ccccc12 (stereo not given)
inactive: CRL-7250 1.05% | HaCat [1] | KB-3-1 -6.75% | NIH3T3 3.68% | HACAT [2] inactive [at 17.4 µM]

C/C=C/C1=CC2=C(CO1)C(=O)C(C)(OC(=O)c1c(C)cc(O)cc1OC)C(O)C2 (stereo not given)
inactive: CRL-7250 3.73% | HaCat [1] | KB-3-1 2.17% | NIH3T3 1.21% | HACAT [2]

COc1ccc(S(=O)(=O)Nc2cc(Cl)cc(Cl)c2OC)cc1N1CCNCC1
inactive: CRL-7250 -0.811% | HaCat [1] | KB-3-1 -5.04% | NIH3T3 -3.81% | HACAT [2]

CC(=O)OC1CC(C)C2(CCC3(CC(=O)OC3O)O2)C2(C)CCCC(C)(C)C12 (stereo not given)
inactive: CRL-7250 | HaCat [1] | KB-3-1 0.411% | NIH3T3 0.0681% | HACAT [2] inactive [at 17.4 µM]

O=C(Nc1cccnc1)c1cc(-c2ccnc(F)c2)ccc1OCc1ccccc1
inactive: CRL-7250 -1.07% | HaCat [1] | KB-3-1 6.84% | NIH3T3 4.92% | HACAT [2]

CC(C)(C)Sc1c(CC(C)(C)C(=O)O)n(Cc2ccc(Cl)cc2)c2ccc(OCc3ccc4ccccc4n3)cc12
inactive: CRL-7250 -0.604% | HaCat [1] | KB-3-1 | NIH3T3 1.54% | HACAT [2]

O=c1cc(OCc2ccc(F)cc2)ccn1-c1ccc(OCCN2CCCC2)cc1
inactive: CRL-7250 -11.7% | HaCat [1] | KB-3-1 -29.6% | NIH3T3 -16.9% | HACAT [2]

N[C@@H]1c2cccnc2[C@H](OC(=O)N2CCC(n3c(=O)[nH]c4ncccc43)CC2)CC[C@H]1c1cccc(F)c1F
inactive: CRL-7250 -0.901% | HaCat [1] | KB-3-1 4.19% | NIH3T3 | HACAT [2]

CC(C)OC(=O)N1CCC(Oc2ncnc3c2cnn3-c2ccc(S(C)(=O)=O)cc2F)CC1
inactive: CRL-7250 | HaCat [1] | KB-3-1 -25.6% | NIH3T3 -1.21% | HACAT [2]

CCOC(=O)CCNc1cc(N2CCc3ccccc3CC2)nc(-c2cccnc2)n1
inactive: all assays above

C=C1C(=O)OC2CC(C)C(CCC(C)O)=CCC12 (stereo not given)
inactive: CRL-7250 -9.97% | HaCat [1] | KB-3-1 | NIH3T3 -1.15% | HACAT [2]

CCC/C=C/C(=O)O[C@H]1CC(C)(C)CC2[C@@]13[C@H](O)C[C@]1(C)[C@@]2(CCC2[C@@]4(C)CC[C@H](O[C@@H]5O[C@H](C(=O)O)[C@@H](O)[C@H](O[C@@H]6O[C@H](CO)[C@H](O)[C@H](O)[C@H]6O[C@@H]6O[C@@H](C)[C@H](O)[C@@H](O)[C@H]6O[C@@H]6OC[C@](O)(CO)[C@H]6O)[C@H]5O[C@@H]5O[C@H](CO)[C@H](O)[C@H](O)[C@H]5O)C(C)(C)C4CC[C@]21C)O[C@H]3O (stereo not given in full)
inactive: CRL-7250 | HaCat [1] | KB-3-1 | NIH3T3 3.59% | HACAT [2] inactive [at 9.27 µM]

O=C(NCC1CCN(Cc2cccc(Cl)c2)CC1)[C@@H]1CCCN(c2ncnc3c2nc2n3CCCC2)C1
inactive: CRL-7250 4.3% | HaCat [1] | KB-3-1 -6.02% | NIH3T3 | HACAT [2]

COC1=CC(=O)O/C1=C(/OC)[C@@H]1O[C@H]1c1ccccc1
inactive: CRL-7250 -14.3% | HaCat [1] | KB-3-1 -13.4% | NIH3T3 -27.3% | HACAT [2]
